56 compounds from ChEMBL document CHEMBL4513216, “Probing the Open Global Health Chemical Diversity Library for Multistage-Active Starting Points for Next-Generation Antimalarials” (ACS Infect Dis, 2020) can be followed below.

Hit rate of the full screen: of about 68,000 compounds, about 2,700 (4%) showed an effect of 50% or more. What follows is part of a selection rich in strong results, with near analogues and random picks from the rest.

The assay concerns Plasmodium berghei. Nature of the assay: Screen against P. berghei liver stage (PbLuc), transformed with Luciferase, at 2uM. Format: functional, HepG2. The settings on record: tested at 2 uM.
With `O=C(Cc1cccs1)N1CCOCC1c1ccccc1` (stereo unspecified), the INHIBITION was found to be -26.81%.

For `COc1ccc(CCCN2C(=O)O[C@@H]3CN(C4CCOCC4)C[C@@H]32)cc1`, the INHIBITION is on record as 51.81%.

As for `COc1c(CNCc2ccc(N3CCCC3)nc2)c(C(C)C)nn1C`, the INHIBITION is listed as 20.57%.

`CC1(C)CN(CC(F)(F)F)CCN1CC(=O)NC1CCCC1`: the INHIBITION is listed as 37.42%.

For the compound `COc1cc2c(cc1CN1CCc3sccc3C1C)OCCO2` (stereo unspecified), the INHIBITION came out at 18.06%.

Turning to `CCn1cc(CN2CCc3nc(-c4ccccn4)nc(O)c3C2)cn1`, the INHIBITION came to 57.4%.

Take `COCCN(Cc1ccoc1)C(=O)CSc1ccc(F)cc1`: the INHIBITION is listed as 12.7%.

With `COc1cccc2c1N(Cc1noc(C3CC3)n1)CCC2`, the INHIBITION was -17.64%.

On to `CCC[C@@H](NC(N)=O)C(=O)N1Cc2ccccc2-c2ccccc2C1`, for which the INHIBITION was -9.87%.

`CCS(=O)(=O)N1CCCCC1c1nc(C(C)C)no1` (stereo unspecified): the INHIBITION amounted to -28.84%.

As for `CN(C)CC1CN(Cc2nc(-c3ccccn3)no2)CCO1` (stereo unspecified), the INHIBITION turned out to be 69.11%.

Turning to `Cn1nccc1CCNC(=O)[C@H]1CNC[C@H](C(=O)N2CCCC2)C1`, the INHIBITION was 27.73%.

Regarding `Cc1ccc2[nH]c(=O)cc(C(=O)N[C@@H]3C[C@@H](CO)N(C)C3)c2c1`, the INHIBITION is reported as 10.75%.

Regarding `Nc1ncccc1CN1C[C@H]2CC[C@@H](C1)N(CC1CC1)C2=O`, the INHIBITION was 70.26%.

`CCO[C@@H]1CCN(C(=O)c2ccc[nH]2)[C@@H]1Cc1cnn(C)c1`: the INHIBITION was 5.28%.

Regarding `Cc1cc(N2CCN(c3ccc(=O)[nH]n3)CC2)nc(-c2ccncc2)n1`, the INHIBITION is reported as -2.96%.

For the compound `Cc1ccccc1C(=O)N1CCC2(CCC(C(=O)NCC3CC3)O2)CC1` (stereo unspecified), the INHIBITION is -28.91%.

For `CC(C)N(Cc1cccnc1)C(=O)CCSc1ccc(C#N)cc1`, the INHIBITION is given as 16.72%.

Take `CC(C)NC(=O)CNC(=O)N1CCc2c([nH]c3ccc(Cl)cc23)C1`: the INHIBITION is 43.4%.

Consider `CC(=O)NCCCSC1CCCN(c2ccccc2F)C1=O` (stereo unspecified), for which the INHIBITION is given as 9.13%.

With `Cc1n[nH]c(C2CN(C(=O)c3cc(C)sc3C)CCO2)n1` (stereo unspecified), the INHIBITION is recorded as 40.13%.

On to `CN(C)c1cc(C2CCCN(S(=O)(=O)C3CCCC3)C2)ccn1` (stereo unspecified), for which the INHIBITION turned out to be 29.89%.

As for `O=C(NCC1Cn2nnc(-c3ccsc3)c2CO1)c1ccc[nH]1` (stereo unspecified), the INHIBITION was 34.16%.

On to `Oc1cc(CN2CCCCC2c2cccnc2)nc2c(F)cccc12` (stereo unspecified), for which the INHIBITION came out at 57.75%.

For `COCCN1CCOCC12CCN(C(=O)c1ccncc1)CC2`, the INHIBITION stood at -41.59%.

`CCOCC(=O)N1C[C@@H](NC(C)=O)[C@H](c2ccc(OC)cc2)C1`: the INHIBITION was 20.15%.

As to `CCNc1nc2c(s1)C(=O)CN(C(=O)NCCc1ccccc1)C2`, the INHIBITION came to 12.31%.

As for `Fc1cccc(-c2nnn3c2COC(CNCc2nccs2)C3)c1` (stereo unspecified), the INHIBITION is -19.51%.

Turning to `c1cncc(CN2Cc3nccn3CC(Cn3cccn3)C2)c1` (stereo unspecified), the INHIBITION is -9.53%.

As to `Cc1cnccc1CN(C)Cc1c[nH]nc1-c1ccc(F)cc1F`, the INHIBITION is recorded as 51.39%.

Regarding `N[C@@H]1CC[C@H](C(=O)NCCc2nc(-c3ccccc3)cs2)C1`, the INHIBITION is listed as 60.18%.

For `COc1ccc(OC)c(CN(C)c2ncc(S(N)(=O)=O)s2)c1`, the INHIBITION is -28.18%.

For `Cc1ccccc1N1CCCN(c2ccncn2)CC1`, the INHIBITION was determined as 53.45%.

As for `CN1CCCCC[C@@H]2[C@@H]1[C@H](c1ccccc1)CN2C(=O)c1cccnc1`, the INHIBITION was 31.28%.

Consider `O=C(NCc1ccccc1Cn1cncn1)N1CCCC1`, for which the INHIBITION is recorded as -9.49%.

As to `CC(C)=CCN1CCN(C(=O)CSc2ccccn2)[C@H]2CS(=O)(=O)C[C@H]21`, the INHIBITION was 64.9%.

Regarding `O=C(NCCN1CCCCC1)c1scnc1Cl`, the INHIBITION was -9.66%.

For `CC(C)C(NC(=O)NCc1cccnc1N(C)C)c1cccs1` (stereo unspecified), the INHIBITION turned out to be -16.65%.

On to `CC(Oc1cc(Cl)cc(Cl)c1)C(=O)NCCS(N)(=O)=O` (stereo unspecified), for which the INHIBITION was determined as -10.59%.

For the compound `Cn1cnc(S(=O)(=O)NCC2(O)CCOc3ccccc32)c1` (stereo unspecified), the INHIBITION is 45.19%.

With `CCOCC1CN(S(C)(=O)=O)Cc2cnn(C)c21` (stereo unspecified), the INHIBITION is listed as 18.97%.

As for `COCC(=O)N1CCCC1c1cccc(Nc2ncc(C)s2)n1` (stereo unspecified), the INHIBITION was 44.48%.

In the case of `CCS(=O)(=O)c1ccccc1N1CCC(NC2CCCC2)CC1`, the INHIBITION was 27.47%.

With `NC(=O)N1CCCC(c2nc(-c3cccnn3)no2)C1` (stereo unspecified), the INHIBITION came out at 19.39%.

Take `Cc1cc(NCCNS(=O)(=O)c2cccc(Cl)c2)nc(C)n1`: the INHIBITION is given as -42.54%.

With `COCCN1CCC2(CC1)CC(Nc1ccc(C)nn1)CO2` (stereo unspecified), the INHIBITION is 7.72%.

With `Cc1ccc(CNC2CCCc3c2cnn3C)s1` (stereo unspecified), the INHIBITION turned out to be 28.51%.

Take `Cc1ccc2cc(CN(C)Cc3ccncn3)c(=O)[nH]c2c1`: the INHIBITION came to -20.98%.

For the compound `CCc1nccn1-c1cncc(C2CCCN2)n1` (stereo unspecified), the INHIBITION was -21.99%.

As to `CC(C)CNC(=O)CNC(=O)c1nc(Cc2c(Cl)cccc2Cl)no1`, the INHIBITION was -2.09%.

For the compound `O=C(CCCOc1ccc(F)cc1F)N1CCCC1Cn1cccn1` (stereo unspecified), the INHIBITION was 6.12%.

In the case of `CN1C(=O)CCC12CCC(NCc1ccsc1)CC2` (stereo unspecified), the INHIBITION came to 51.81%.

In the case of `O=C(CCc1cccs1)Nc1ccnn1C1CCS(=O)(=O)C1` (stereo unspecified), the INHIBITION is reported as -28.15%.

`CN1CCc2c(C#N)c(NCCc3ccccc3)n3cnnc3c2C1`: the INHIBITION is recorded as -30.35%.

For the compound `O=C1N(CCCc2ccccc2)CCCC12CCN(C(CO)CO)C2` (stereo unspecified), the INHIBITION was determined as 7.13%.

With `Cc1nnc(NC(=O)NC2CCCc3c2cnn3CCO)s1` (stereo unspecified), the INHIBITION came to 53.57%.
